# TDP1 cell noCPT – qHTS for Inhibitors of human tyrosyl-DNA phosphodiesterase 1 (TDP1): qHTS in cells in absence of CPT; Potency, µM (titrated, usually from 46.2 µM), actives largely listed as inhibitors; DT40 Tdp1-/- hTDP1 cells, no CPT, ATP luminescence, 48 h; 420,000 tested, 15% active; further: nearly all actives have a fitted effect of over 55% in size
#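 Cells were dispensed at 400 per well, compounds added by pin tool, plates incubated ≥48 hr at 37 °C, then CellTiter-Glo added for 30 min at room temperature before luminescence reading. Line: DT40 Tdp1-/- complemented with hTDP1; camptothecin omitted.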
# IL-1B inflam inh – blocks inflammasome-driven IL-1 beta release; 360,000 tested, 4.7% active; AID 743279; activity change, % at 57.5 µM; THP-1 LPS/ATP IL-1B secretion, AlphaLISA, 16 h; hits give low values; in the data active means activity change below about -50%; inconclusive means mostly about -30% to -49%
#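 THP-1 cells pretreated 1 hr with compounds (up to 57.5 uM final), then stimulated with LPS (250 ng/mL final) plus ATP (1.25 mM final); secreted IL-1B measured by AlphaLISA after 16 hr, decreased signal indicating inhibition.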
# HepG2 viability – HepG2 cytotoxicity, counter-screen for TGF-b inhibitors. HepG2 CAGA-GFP viability, ATP luminescence, 18 h. Potency, µM (doses to about 46.1 µM), hits mostly cytotoxic. 410,000 tested, 0.76% active
#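 HepG2 CAGA-GFP cells (1000/well, DMEM with 1% FBS) received compound, then TGF-beta at 500 pg/mL final, and were incubated 18 hours at 37 degrees C. Viability was read by CellTiter-Glo luminescence. Media-only wells were set as complete cell-killing and DMSO as no toxicity.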
# TGFb SMAD3 inh – inhibitors of TGF-b signaling. HepG2 CAGA-GFP TGF-b/SMAD3 reporter, GFP fluorescence, 18 h; TGF-beta stimulated, 500 pg/mL final. Potency, µM (top dose mostly 46.1 µM), hits mostly inhibitors. 410,000 tested, 1.2% active. AID 588855; further: nearly all actives have a fitted effect of over 65% in size
#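 HEPG2 CAGA-GFP cells (1000/well, DMEM with 1% FBS) were pre-incubated 2 h at 37 degrees C, given compound by pin tool, then stimulated with TGF-beta at 500 pg/mL final for 18 h before per-cell GFP fluorescence imaging.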
# TDP1 block – TDP1 (human) enzyme inhibition. Q9NUW8. 350,000 tested, 0.28% active. recombinant TDP1, AlphaScreen DNA substrate cleavage. Potency, µM (highest dose often 130 µM), hits mostly inhibitors; further: nearly all actives have a fitted effect of over 40% in size
# Target sequence (Q9NUW8 whole entry, looked up): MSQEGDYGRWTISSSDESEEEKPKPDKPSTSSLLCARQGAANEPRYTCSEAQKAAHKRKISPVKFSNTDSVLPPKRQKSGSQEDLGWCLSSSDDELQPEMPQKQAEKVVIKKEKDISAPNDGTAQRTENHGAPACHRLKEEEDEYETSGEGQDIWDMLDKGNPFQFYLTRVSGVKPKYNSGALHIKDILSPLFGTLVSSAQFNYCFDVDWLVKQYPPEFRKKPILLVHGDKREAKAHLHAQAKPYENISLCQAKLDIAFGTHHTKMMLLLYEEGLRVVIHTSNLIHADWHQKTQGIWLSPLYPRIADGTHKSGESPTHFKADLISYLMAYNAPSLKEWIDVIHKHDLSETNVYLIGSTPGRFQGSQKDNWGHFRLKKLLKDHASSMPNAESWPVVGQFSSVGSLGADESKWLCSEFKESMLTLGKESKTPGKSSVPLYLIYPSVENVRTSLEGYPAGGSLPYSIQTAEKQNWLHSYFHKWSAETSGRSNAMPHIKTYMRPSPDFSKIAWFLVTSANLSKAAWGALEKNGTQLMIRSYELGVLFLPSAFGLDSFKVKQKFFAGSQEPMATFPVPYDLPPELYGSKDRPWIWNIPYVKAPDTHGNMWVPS
#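 Signal: AlphaScreen proximity between streptavidin donor and anti-FITC acceptor beads on intact substrate. Reaction: Tdp1 1 nM, substrate 15 nM final, 5 min RT after 15 min compound preincubation.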
# DT40 TDP1 CPT – growth inhibition of DT40 Tdp1-/-;hTDP1 cells with camptothecin (screen for TDP1 inhibitors); chicken DT40 Tdp1-/-;hTDP1 cells + 20 nM CPT, ATP luminescence, 48 h; Potency, µM (titrated, usually from 46.2 µM), actives largely listed as inhibitors; 420,000 tested, 12% active; further: nearly all actives have a fitted effect of over 55% in size
#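 Chicken DT40 Tdp1-/- cells stably complemented with human TDP1 were seeded at 400 cells/well in medium containing 20 nM camptothecin, exposed to pin-transferred compounds, and grown at 37 °C for at least 48 hr. Viability was read as ATP luminescence.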
# A number is an active result; – = inactive; ? = inconclusive; · = no result given; [ ] = remark or other dose. Hits are enriched below; roughly 18% of the tested compounds scored in any of these assays. Unless noted, the call rests on the fitted dose curve; in most records, active means well fitted curve in the direction sought with a large enough effect; inconclusive means small, poorly fitted or top-dose-only effect, or another doubt; inactive means no such curve, though single readings can be large; an effect the other way counts as inactive or inconclusive.
SMILES,TDP1 cell noCPT,IL-1B inflam inh,HepG2 viability,TGFb SMAD3 inh,TDP1 block,DT40 TDP1 CPT
O=C(CCS(=O)(=O)c1cccs1)Nc1ccc(C(=O)Nc2ccccc2F)cc1,–,·,–,–,–,?
COc1ccc(OC)c2nc(-c3ccc4c(c3)OCO4)ccc12,–,–,–,–,·,–
COc1ccc(-n2cc(-c3ccc(OC(F)F)cc3)[n+]3c2CCCCC3)cc1,0.82µM,?,–,–,–,1.3µM
N=c1n(Cc2ccccc2)c2ccccc2n1CC(O)c1ccccc1 (centres undefined),20.6µM,?,–,–,–,10.3µM
O=C(O)c1ccc(CNCc2ccc(Cl)cc2)s1,–,·,–,–,–,–
CCN(CC)c1cc(C)c2cc(NC(=O)c3ccc(OC)c(OC)c3)ccc2n1,23.1µM,·,–,?,–,20.6µM
O=C(C(=NNc1ccccc1)C(=S)Nc1ccccc1)c1ccccc1,?,–,–,–,·,29.1µM
Cc1ccccc1Cn1c(C(=O)O)c(CNCc2cccc(F)c2)c2ccccc21,–,·,–,–,–,–
O=C(NCc1ccccc1)c1c(Cl)nc(Cl)c(Cl)c1Cl,18µM,-107,–,–,·,?
COc1cc(O)c(C(C)=O)c2c1C=CC(C)(C)O2,?,–,–,–,·,–
COc1ccc(N2CCN(C(=O)CNC(=O)Cc3ccccc3)CC2)cc1,–,–,–,?,–,–
CC(C)N1CCc2c(sc(NC(=O)c3ccc([N+](=O)[O-])o3)c2C(N)=O)C1,·,·,·,·,–,·
COCCNc1nc(Oc2cccc(NC(C)=O)c2)c2sccc2n1,–,–,–,–,·,?
CCN(CCNC(=O)C1CCN(Cc2nc(-c3ccc(Cl)cc3)oc2C)CC1)c1ccccc1,18µM,-54,–,?,–,23µM
CCC1CN(C(=O)N2CCC(C(=O)N(C)Cc3ccccc3)CC2)c2ccccc2O1 (centres undefined),15µM,·,–,–,–,?
CC(C)Nc1cccc(S(=O)(=O)N2CCCN(S(=O)(=O)c3ccc4c(c3)OCCO4)CC2)c1,·,·,·,·,–,·
O=C(NNc1ccccc1[N+](=O)[O-])Nc1ccccc1,?,–,–,–,–,14.6µM
Cc1c(C(=O)OCC(=O)N2CCCC2)cccc1[N+](=O)[O-],–,–,–,–,–,–
Fc1ccccc1N1CCN(c2nccn3nc(-c4ccc(Br)cc4)cc23)CC1,–,·,–,–,–,–
Cc1cccc(Cn2c(=O)n3nc(-c4ccccc4)nc3c3ccccc32)c1,18µM,·,–,?,–,18µM
CC(=O)Cc1nsc(NC(=O)c2cccs2)n1,23µM,–,–,–,–,?
O=C(CSc1nnc(-c2ccccn2)o1)Nc1ccccc1F,–,–,–,–,–,–
CCCCc1c(-c2cccc(F)c2)ncn1CCc1ccccc1OC,20.6µM,-74.2,·,·,·,20.6µM
O=C(N/N=C/c1ccc2c(c1)OCO2)c1cc(-c2ccco2)nc2ccccc12,7.3µM,–,–,–,–,9.2µM
O=C(CSCc1nc2cccnc2n1C1CCCCC1)NCc1cccc(Br)c1,20.6µM,·,–,?,–,16.4µM
CCOc1cc(/C=N\NC(=O)C2C(=O)NCC2c2ccccc2)ccc1OC (centres undefined),–,–,–,–,–,–
Cc1ccnc(SCC(=O)N2CCN(C(c3ccccc3)c3ccccc3)CC2)n1,16.4µM,–,–,–,–,23.1µM
O=C(CN(C(=O)CNC(=O)c1ccco1)c1ccc(F)cc1)NC1CCCC1,–,–,–,–,·,–
